Hits are enriched below; roughly 4.1% of the tested compounds scored in any of these assays.
ssDAF-12 act: activates DAF-12 receptor from parasite S. stercoralis; AID 652126; HEK293 ssDAF-12/GRIP1 lit1-tk-luc reporter, luminescence; % of 3 µM dafachronic acid response; activation, % at 6.8 µM; hit rate 1% among 370,000;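 active means activation above the mean over all tested compounds plus 3 SD, cut at about 0.9% in these data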;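 further: 0% = DMSO-only wells and 100% = 3 µM delta7-dafachronic acid wells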
hcDAF-12 act: activators of H. contortus DAF-12 nuclear receptor | HEK293 hcDAF-12 lit1-tk-luc reporter, luminescence; 0% DMSO, 100% Δ7-dafachronic acid | activation, % at 6.8 µM | hit rate 1.4% among 370,000;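 active means activation above the mean of all tested compounds plus 3 SD, cut at about 5.5% in these data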;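 further: 100% = response to 3 µM Δ7-dafachronic acid high control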
DAX1 inh-1: inhibitors of human orphan nuclear receptor DAX1 (NR0B1) | P51843 | HEK293 Gal4-DAX1 luciferase reporter, luminescence | inhibition, % at 6.75 µM | hit rate 0.99% among 340,000;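 active means inhibition above the mean over all tested compounds plus 3 SD, cut at about 4.2% in these data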;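 further: 0% = DAX1-transfected cells with DMSO and 100% = empty-vector control cells with DMSO; inhibition shows as a rise in luminescence from relieved DAX1 repression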
hgDAF-12 ag: agonists of H. glycines DAF-12 nuclear receptor; HEK293 GAL4-hgDAF12 UAS-luciferase reporter, agonist luminescence; normalized to butyrate control; activation, % at 6.8 µM; hit rate 1.8% among 370,000;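 active means activation above a cutoff set at the mean of all screened compounds plus 3 SD, cut at about 10% in these data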;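 further: 0% = DMSO wells and 100% = sodium butyrate wells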
DAX1 inh-2: DAX1 (NR0B1) inhibition, primary screen | HEK293T StAR-luciferase reporter, SF-1/DAX-1 repression relief | inhibition, % at 6.8 µM | hit rate 1.1% among 370,000 | AID 652010;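 active means inhibition above the mean over all tested compounds plus 3 SD, cut at about 3.6% in these data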;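 further: 0% = DAX-1 cells with DMSO and 100% = cells lacking DAX-1 with DMSO; higher inhibition means more luminescence from relief of DAX-1 repression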
DAX1 conf: confirmation of human DAX1 (NR0B1) inhibitors; shares compounds with DAX1 inh-2; HEK293T StAR-promoter luciferase reporter, SF-1/DAX-1 repression; inhibition, % at 6.8 µM; hit rate 87% among 2,400;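 active means inhibition above the average of every tested compound plus 3 SD, cut at about 3.8% in these data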;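 further: 0% = DAX-1 cells with DMSO and 100% = no DAX-1 control cells with DMSO; active compounds raise luminescence by relieving repression of the StAR reporter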
SF1 mutant ctr: nonselective inhibitor or artifact in SF-1 mutant DAX1 counter-screen; shares compounds with DAX1 inh-2; HEK293 StAR-luciferase, SF-1 AF2 mutant, luminescence; inhibition, % at 6.8 µM; hit rate 78% among 2,400; AID 652136;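 active means inhibition above the mean of all tested compounds plus 3 SD, cut at about 3% in these data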;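 further: 0% = DAX-1 transfected cells with DMSO and 100% = cells without DAX-1 with DMSO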
LXR ag: counter-screen for hcDAF-12 agonists: agonists of human LXR-beta; activation, % at 6.8 µM; AID 743027; shares compounds with hcDAF-12 act; 3,400 tested, under 10 active; HEK293 Gal4-LXR tk-luc reporter, luminescence, 24 h; normalized: DMSO 0%, positive control 100%;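 active means mean percent activation of the reporter above a cutoff set as the average over tested compounds plus their standard deviation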
Target sequence (P55055 whole entry, looked up, the tested form may be a part): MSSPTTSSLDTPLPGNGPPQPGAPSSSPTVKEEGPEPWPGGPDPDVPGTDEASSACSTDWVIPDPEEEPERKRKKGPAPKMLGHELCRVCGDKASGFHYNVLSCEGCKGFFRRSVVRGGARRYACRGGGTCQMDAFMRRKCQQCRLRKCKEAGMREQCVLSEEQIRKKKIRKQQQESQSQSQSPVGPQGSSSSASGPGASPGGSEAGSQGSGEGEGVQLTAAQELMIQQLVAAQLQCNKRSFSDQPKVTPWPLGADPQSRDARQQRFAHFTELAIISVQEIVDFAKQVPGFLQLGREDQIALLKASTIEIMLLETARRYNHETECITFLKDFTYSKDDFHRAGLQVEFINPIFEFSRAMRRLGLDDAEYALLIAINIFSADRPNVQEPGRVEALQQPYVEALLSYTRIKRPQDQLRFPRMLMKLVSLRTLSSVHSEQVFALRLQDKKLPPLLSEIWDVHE
hcDAF12 ag: hcDAF-12 agonism, confirmation assay. AID 743032. activation, % at 6.8 µM. shares compounds with hcDAF-12 act. hit rate 61% among 3,400. HEK293 hcDAF-12 lit1-tk-luc reporter, luminescence; % of Δ7-dafachronic acid response;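 active means mean activation across triplicate tests above the threshold derived from the earlier primary screen, cut at about 5.5% in these data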;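 further: 0% = DMSO only wells and 100% = 3 µM Δ7-dafachronic acid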
hgDAF12 ag: hgDAF-12 agonism, confirmation assay; AID 743050; activation, % at 6.8 µM; HEK293 GAL4-hgDAF12 luciferase reporter, agonist mode; percent of butyrate response; hit rate 80% among 3,300; shares compounds with hgDAF-12 ag;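 active means mean activation over triplicate wells above the hit cutoff derived from the earlier primary screen, cut at about 11% in these data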;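 further: 0% = DMSO low control and 100% = 2 mM sodium butyrate high control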
LXRb DAF12 ctr: counter-screen for DAF-12 agonists: agonists of human LXR-beta; AID 743051; activation, % at 6.8 µM; HEK293 Gal4-LXR luciferase reporter, 24 h; shares compounds with hgDAF-12 ag; 3,300 tested, under 10 active;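 active means mean activation of the triplicate above a set limit carried over from the primary screen, none filed active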
An asterisk follows results filed as active; / = not tested or not shown.

SMILES	ssDAF-12 act	hcDAF-12 act	DAX1 inh-1	hgDAF-12 ag	DAX1 inh-2	DAX1 conf	SF1 mutant ctr	LXR ag	hcDAF12 ag	hgDAF12 ag	LXRb DAF12 ctr
c1ccc(N=NC2=NN(c3ccccc3)CS2)cc1	1.7*	16*	3	16*	6.5*	7.0*	3.4*	1	8.3*	12*	0
Cc1ccc(NC(=O)N2CCc3ccccc3C2)cc1C	-1	4	2	14*	6.6*	8.6*	5.5*	/	/	13*	0
c1ccc2c(-c3nc(-c4ccncc4)no3)cccc2c1	-1	1	1	3	0	/	/	/	/	/	/
CCc1ccc(CNCCNC(=O)c2ccco2)cc1	0	2	0	15*	5.8*	4.9*	2.9*	/	/	1	0
CCn1c2ccc(F)cc2c2nc3ccccc3nc21	-1	1	0	2	0	/	/	/	/	/	/
N#C/C(=C/c1ccco1)c1nc2ccccc2s1	4.0*	20*	2	16*	4.8*	12*	7.7*	1	14*	22*	1
COC(=O)c1ccc(NC(=O)COC(=O)COc2cccc3c2OC(C)(C)C3)cc1	-1	-1	2	-2	-1	/	/	/	/	/	/
CC1CCc2c(sc(NC(=O)C3=COCCO3)c2C(N)=O)C1 (configuration not stated)	1.4*	8.7*	4	15*	5.7*	12*	6.5*	1	5	19*	1
Fc1ccccc1-c1nc(-c2ccc(-c3nn[nH]n3)cc2)no1	-1	2	4	6	1	/	/	/	/	/	/
O=C(Nc1nc2c(s1)CCCC2)c1cccnc1	/	/	4	/	/	/	/	/	/	/	/
COc1ccc(-c2cc3nc(C)cc(N)n3n2)cc1	2.4*	15*	-3	20*	5.4*	18*	8.9*	2	13*	19*	1
O=C(Nc1ccc(N2CCCCCC2)cc1)c1ccc[nH]1	1	7.3*	1	15*	13*	9.4*	5.8*	2	10.0*	17*	1
Cc1ccc(NC(=O)NNC(=O)CCn2nc(C)c([N+](=O)[O-])c2C)cc1C	-2	1	/	-2	0	/	/	/	/	/	/
COc1ccc2nc(NC(=O)c3ccoc3C)sc2c1	1	9.9*	0	15*	5.5*	14*	4.4*	1	5.9*	19*	1
COCC(=O)Nc1c(C(=O)Nc2ccc3c(c2)OCCO3)oc2ccccc12	-1	3	1	17*	4.6*	8.6*	5.9*	/	/	18*	1
CC(=O)N1CCCc2cc(S(=O)(=O)N3CCCC(C)C3)ccc21 (configuration not stated)	0	1	1	0	0	/	/	/	/	/	/
CC(C)CC(=O)Nc1ccc(-c2nc3ccccc3c(=O)o2)cc1	-1	-2	-2	-2	0	/	/	/	/	/	/
CC(NC(=O)c1cc(COc2ccccc2)on1)c1nccs1 (configuration not stated)	0	7.9*	2	20*	7.3*	8.3*	5.2*	1	6.0*	19*	1
O=C(Nc1ccccc1)c1ccc2ccccc2n1	1.9*	18*	5.6*	19*	5.4*	13*	9.8*	1	16*	22*	1
CC(=O)Nc1ccc2c(c1)OCO2	-1	-1	-1	-4	0	/	/	/	/	/	/
COC(=O)CSc1nc2ccc(C)cc2cc1C#N	1.4*	7.2*	5.9*	26*	8.8*	19*	11*	1	4	20*	1
O=C(Nc1ccc2c(c1)OCCO2)c1ccc2ccccc2n1	2.7*	21*	3	20*	10.0*	13*	8.2*	2	16*	22*	1
CCn1cnc2cc(NCc3nc4ccccc4n3C)ccc21	1.1*	15*	0	18*	5.9*	10*	4.8*	1	7.5*	13*	1
CCOC(=O)[C@]12CCC=C1N(Cc1ccc(Cl)cc1Cl)C(=O)[C@H](CC(=O)NCc1ccccc1)C2	-1	1	/	1	0	/	/	/	/	/	/
CCOC(=O)CSc1nc2cccnc2n1C	-1	-1	-1	-1	0	/	/	/	/	/	/
SMILES	ssDAF-12 act	hcDAF-12 act	DAX1 inh-1	hgDAF-12 ag	DAX1 inh-2	DAX1 conf	SF1 mutant ctr	LXR ag	hcDAF12 ag	hgDAF12 ag	LXRb DAF12 ctr
CCc1nnc(NC(=O)c2nc(Cl)ccc2Cl)s1	-1	2	0	-1	1	/	/	/	/	/	/
CCOc1ccc(NC(=O)c2ccncc2)cc1	-1	1	4	0	0	/	/	/	/	/	/
COc1ccc2oc(=O)c(C(=O)Nc3ccccc3O)cc2c1	1	6.1*	-1	19*	5.6*	11*	6.8*	/	/	16*	1
Cc1ccc(C)c(N2CCN(C(=O)c3ccc(NC4=NC5CS(=O)(=O)CC5S4)cc3)CC2)c1 (configuration not stated)	-1	-1	1	-1	0	/	/	/	/	/	/
COc1ccc2nc(NC(=O)C3COc4ccccc4O3)sc2c1 (configuration not stated)	0	6.4*	1	19*	5.6*	12*	7.6*	/	/	11*	1
CCOc1ccc2oc(C(=O)Nc3nccs3)c(C)c2c1	0	5.9*	2	14*	7.2*	15*	7.5*	/	/	21*	1
COc1ccc(/C=C/c2cc(O)cc(OC3OC(CO)C(O)C(O)C3O)c2)cc1 (configuration not stated)	0	6.9*	0	17*	8.8*	16*	8.2*	2	7.8*	11*	1
Cc1ccc(S(=O)(=O)N2CCN(C(=O)C3CCN(C(=O)c4ccc(F)cc4)CC3)CC2)c(C)c1	-1	-1	-1	-6	-5	/	/	/	/	/	/
O=C(CCCc1ccccc1)N1CCc2ccccc21	2.0*	7.8*	2	16*	6.2*	17*	6.7*	2	10*	18*	1

From PubChem
